From PubChem BioAssay
GLP1R inv ag: inverse agonists of human GLP-1 receptor | P43220 | HEK293 GLP-1R CRE-luciferase, luminescence, 24 h; GLP-1R form is constitutively active | Potency, µM (doses to about 38.3 µM), hits mostly inhibitors | hit rate 1.6% among 410,000; also: nearly all actives have a fitted effect of over 55% in size
Target sequence (P43220 whole entry, looked up): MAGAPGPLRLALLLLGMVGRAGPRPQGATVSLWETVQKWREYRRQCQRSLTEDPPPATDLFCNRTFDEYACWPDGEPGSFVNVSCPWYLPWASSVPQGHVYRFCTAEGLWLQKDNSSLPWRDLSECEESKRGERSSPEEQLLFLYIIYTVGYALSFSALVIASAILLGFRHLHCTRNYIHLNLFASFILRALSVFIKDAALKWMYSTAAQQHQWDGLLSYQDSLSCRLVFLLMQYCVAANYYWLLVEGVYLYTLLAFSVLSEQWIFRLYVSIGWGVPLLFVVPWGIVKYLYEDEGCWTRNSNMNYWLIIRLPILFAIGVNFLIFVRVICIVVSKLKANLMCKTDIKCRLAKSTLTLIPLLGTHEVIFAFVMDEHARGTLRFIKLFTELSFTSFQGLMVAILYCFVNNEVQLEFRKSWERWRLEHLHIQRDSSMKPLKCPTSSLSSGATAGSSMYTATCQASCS
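Assay principle: reduced luminescence from a cAMP-responsive reporter in HEK293 cells co-expressing a constitutively active GLP-1R. Conditions: 24 hr compound incubation, 37 deg C, 5% CO2.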
Gal4-VP16 FLuc: Gal4-VP16 reporter inhibition counter-screen; Drosophila S2 Gal4-VP16 UAS-luciferase, luminescence, 20 h; Potency, µM (doses to about 53.6 µM), most hits filed as inhibitors; hit rate 3.5% among 310,000;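 also: Gal4-VP16 expression switched on by copper sulfate through the metallothionein promoter; nearly all actives have a fitted effect of over 50% in size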
RORgamma inh: blocks mouse ROR gamma transcriptional activity. P51450. Drosophila S2 Gal4-RORgamma UAS-luciferase reporter, 20 h. Potency, µM (highest dose often 53.6 µM), hits mostly inhibitors. hit rate 5.4% among 310,000; also: nearly all actives have a fitted effect of over 60% in size
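Schneider cells (Drosophila), stable Gal4 DBD–ROR gamma + UAS-luc; 1 hr cmpd preincubation; Cu2+ induction 700 uM final; 20 hr ambient; luminescence.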
GLP1R ag: GLP-1 receptor (human) agonism; HEK293 GLP-1R CRE-luciferase, luminescence, 4-6 h; cells express a hypersensitive GLP-1R form; Potency, µM (doses to about 45.6 µM), usual class: activators; hit rate 0.007% among 380,000; AID 624172
HEK293 tox: cytotoxicity counter-screen for GLP-1 receptor inverse agonists. HEK293 cAMP-luciferase reporter cells, luminescence, 24 h. Potency, µM (doses to about 38.3 µM), most hits filed as inhibitors. hit rate 0.13% among 410,000. AID 624418;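 also: loss of luciferase light is scored as toxicity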
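1536-well qHTS counterscreen of the MLSMR; 200 cells/uL, 12 h pre-incubation, 23 nL cpd, 24 h at 37 deg C 5% CO2, luciferase detection reagent, 12 min RT, luminescence. Inhibition = undesired.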
Numbers stand for hits; i = inactive; ? = inconclusive; nt = no result given; [ ] = another dose, or the depositor's remark. Shown are actives, neighbours in structure and some others; about 5.9% of the full set was active somewhere. Calls follow the shape of the dose curve; as a rule, active = well fitted curve in the direction sought with a large enough effect; inconclusive = small, poorly fitted or top-dose-only effect, or another doubt; inactive = no such curve, though single readings can be large; an effect the other way counts as inactive or inconclusive.

SMILES | GLP1R inv ag | Gal4-VP16 FLuc | RORgamma inh | GLP1R ag | HEK293 tox
CCCC(=O)O[C@]1(C(=O)CCl)[C@@H](C)C[C@H]2[C@@H]3CCC4=CC(=O)C=C[C@]4(C)[C@@]3(F)C(=O)C[C@@]21C | ? | i | 10µM | i | i
Cc1ccc(C(=O)Nc2cc(C)c(OCC(=O)N3CCOCC3)c(C)c2)cc1 | ? | 10µM | 14µM | i | i
CCCOc1ccc(NC(=O)CC2C(=O)N(c3cccc(C)c3)C(=O)N2CCc2ccncc2)cc1 (stereo not given) | i | nt | nt | nt | i
CCC(C)C(NC(=O)OC(C)(C)C)C(=O)NC1COC2CC(n3cc(F)c(=O)[nH]c3=O)OC12 (stereo not given) | nt | i | i | nt | nt
CCN(Cc1ccccc1)S(=O)(=O)c1cc(C(=O)NCC2CCCCC2)ccc1OC | ? | i | i | i | i
C=CCn1c(-c2cccn(Cc3cccc(Cl)c3)c2=O)n[nH]c1=S | i | ? | 13µM | i | i
Cc1c2ccncc2cc2c1[nH]c1ccccc12 | ? | nt | nt | i | i
Cn1c(NC(=O)c2cccs2)cc(=O)n(C)c1=O | i | i | i | i | i
COc1ccc(NC(=O)c2ccc(NC(=O)CCS(=O)(=O)c3cccs3)cc2)cc1Cl | ? | nt | nt | nt | i
Cc1ccc(/C=C2\CCC3=C2OC(N)=C(C#N)C3c2ccc(C)cc2)cc1 (stereo not given) | ? | i | i | i | i
O=C(COc1ccc(Cl)cc1)N/N=C/c1cccc2cccnc12 | ? | 10µM | 13µM | i | ?
O=C(NC(=S)N1CCN(c2ccc(F)cc2)CC1)C12CC3CC(CC(C3)C1)C2 | i | 3.2µM | 1.3µM | i | i
NNC(=S)NCc1ccc2c(c1)OCO2 | ? | 8.9µM | 7.9µM | i | ?
N#C/C(=C\Nc1ccc2c(c1)OCCO2)c1nc2ccccc2[nH]1 | i | 5µM | 3.2µM | i | i
COc1cc(NS(=O)(=O)c2c(C(=O)N3CCCCC3)c(C)n(C)c2C)cc(OC)c1OC | i | nt | nt | nt | i
O=C(Nc1ccc(S(=O)(=O)N2CCCCC2)cc1)c1ccc(CN2CCc3ccccc3C2)cc1 | ? | 4.5µM | ? | i | i
COc1cccc(C(=O)Oc2ccc(/C=N/Nc3ccc(C(=O)O)cc3)cc2OC)c1 | i | 2.2µM | i[1.91 µM] | i | i
CC(C)(C)c1ccc(OCCCC(=O)Nc2cccc(S(=O)(=O)N3CCOCC3)c2)cc1 | 7.94µM | nt | nt | i | i
CC(=O)Nc1ccc(SCC(CC(C)C)N2CCN(C)CCC2=O)cc1 (stereo not given) | nt | i | i | nt | nt
CCc1ccc(-n2c(C)n[nH]c2=S)cc1 | i[7.66 µM] | ? | 10µM | i | i[7.66 µM]
Brc1cccc(-c2nnc3n2CCCCC3)c1 | i | i | i | i | i
CC(C)CC(=O)NC(=S)Nc1cccc(NC(=O)c2ccccc2)c1 | ? | ? | ? | i | ?
CCCCC(=O)NC(c1ccco1)c1cc(Cl)c2cccnc2c1O (stereo not given) | ? | i | i | i | ?
Cc1ccc(C(=O)N(CCN2CCCCC2)CC2CCCN(C3CCCC3)C2)s1 (stereo not given) | 8.9µM | nt | nt | i | ?
O=Cc1s/c(=N\S(=O)(=O)c2ccccc2)n(CCCCl)c1Cl | 2.8µM | ? | 5µM | i | ?
SMILES | GLP1R inv ag | Gal4-VP16 FLuc | RORgamma inh | GLP1R ag | HEK293 tox
Cc1ccc(-n2ncc3c(Nc4ccc(Oc5ccccc5)cc4)ncnc32)c(C)c1 | 10µM | nt | nt | nt | i
COc1ccc(CNC(=S)Nc2ccccc2C)cc1 | i | 10µM | 18µM | i | i
COc1ccc(CNC(=O)CN2C(=O)COc3ccc(S(=O)(=O)Nc4ccccc4)cc32)cc1 | i | nt | nt | i | i
CCN1CCN(Cc2ccc(NC(=O)c3ccc(C)c(NC(=O)c4c[nH]c5cc(C(F)(F)F)ccc5c4=O)c3)cc2C(F)(F)F)CC1 | 10µM | 11µM | 6.3µM | i | ?
COc1ccc(Cn2c(=O)n(-c3ccc(F)c(Cl)c3)c(=O)c3c2c2cc(OC)ccc2n3C)cc1 | i | nt | nt | i | i
CC(C)CC1NC(=O)N(CC(=O)Nc2ccc(OCc3ccccc3)cc2)C1=O (stereo not given) | 11µM | nt | nt | i | i
Cc1cc(Nc2ccccc2F)n2nc(-c3ccccc3)nc2n1 | i | nt | nt | nt | i
COc1ccc(-n2c(=O)c(-c3ccc(Cl)cc3)nc3cnc(N4CCOCC4)nc32)cc1 | nt | i | i | nt | nt
CCc1ccc(C(=O)NC2=NC(c3cc(OC)ccc3OC)CC(=O)N2)cc1 (stereo not given) | i | nt | nt | nt | i
CC1=C2C(=COC(C)C2C)C(=O)C(C(=O)O)=C1O (stereo not given) | nt | i | i | nt | nt
